# D1 potentiator: human D1 dopamine receptor positive modulation; P21728; HEK293 TREx D1 cells, calcium flux, dopamine EC20 potentiation; potentiation, % at 10 µM; 0.036% of 360,000 active; AID 504651; in the data active means potentiation above about 30%; further: 0% is about no effect
# DRD3 agonist: activates the human D3 dopamine receptor; P35462; AID 652048; 0.58% of 410,000 active; D3R DiscoveRx beta-arrestin cells, luminescence, 90 min; max activation, %; in the data active means max activation above about 30%; further: 0% is about no effect
# Target sequence (P35462 whole entry, looked up): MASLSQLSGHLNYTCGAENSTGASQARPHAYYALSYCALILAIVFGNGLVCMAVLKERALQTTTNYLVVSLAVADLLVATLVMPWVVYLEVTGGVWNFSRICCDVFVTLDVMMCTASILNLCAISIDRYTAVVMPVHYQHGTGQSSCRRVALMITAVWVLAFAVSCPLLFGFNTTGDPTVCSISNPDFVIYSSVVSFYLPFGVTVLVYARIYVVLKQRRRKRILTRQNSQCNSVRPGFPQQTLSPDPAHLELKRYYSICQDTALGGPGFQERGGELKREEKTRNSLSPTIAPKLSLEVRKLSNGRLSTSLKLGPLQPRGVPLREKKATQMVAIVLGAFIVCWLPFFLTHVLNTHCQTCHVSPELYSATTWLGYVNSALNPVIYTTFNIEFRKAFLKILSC
#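 Cells at 1500/well, incubated overnight, then treated with pinned compounds (dopamine as control) for 90 min at 37 degrees C. DiscoveRx reagent added for 30 - 60 minutes at room temperature; luminescence read.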
# DRD3 antagonist: antagonists of human D3 dopamine receptor; P35462; D3R cells, DiscoveRx beta-arrestin luminescence, antagonist mode; stronger effect = lower value; max response, negative = inhibition, %; 2.5% of 360,000 active; AID 652054; in the data active means max response below about -50%; inconclusive means no clear call, values can overlap the other calls; further: on the % scale 0 is the no-effect control and ±100 the full control effect
#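 Cells plated overnight at 1500 cells/well, then exposed to library compounds with dopamine controls for 90 minutes at 37 degrees C. DiscoveRx reagent added for 30–60 minutes at room temperature; luminescence read, quantitative HTS format.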
# D1 antagonist: human D1 dopamine receptor antagonism; P21728; 3.2% of 360,000 active; activity change, negative = inhibition, % at 10 µM; HEK293 TREx D1 cells, calcium flux, dopamine EC80; stronger effect = lower value; in the data active means activity change below about -30%; further: on the % scale 0 is the no-effect control and ±100 the full control effect
#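 Cells carrying a force-coupled, tetracycline-inducible human D1 receptor report calcium flux. Each well gets a 10 s baseline, compound with 180 s monitoring, then an EC80 dopamine stimulus with a second 180 s kinetic read.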
# D1 agonist: activates the human D1 dopamine receptor. P21728. HEK293 T-REx D1 cells, calcium flux, agonist mode. activation, % at 2 µM. 1% of 360,000 active; in the data active means activation above about 30%; further: 0% is about no effect
#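 Agonism was scored from calcium flux recorded over 180 s (1 read/s) after pintool compound addition, following a 10-cycle baseline. Cells were inducible force-coupled HEK293 TREx D1, plated overnight at 30 C and loaded with no-wash calcium dye.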
# The depositor's hits bear a star; ? = inconclusive; nt = no result given. The list is not random: actives were taken first. Their share in the collection is about 6%.
SMILES,D1 potentiator,DRD3 agonist,DRD3 antagonist,D1 antagonist,D1 agonist
O=Cc1ccc(O)c2ncccc12,-4,-25,-83*,-21,1
COc1ccc(C2NC(=O)N(C)C3=C2C(=O)N(c2cccc(Cl)c2)C3)cc1 (centres undefined),-2,3,nt,9,0
Cc1ccc(Cn2ncc3c(NCCN(C)C)ncnc32)cc1,3,-11,-11,8,4
O=C(CSC(=S)N1CCSCC1)c1ccc(Cl)cc1,1,1,-13,-46*,9
O=C(CN1CCN(c2cccc(C(F)(F)F)c2)CC1)NCc1ccccc1,-5,-9,-14,-45*,2
COc1ccccc1N1CCN(C(=O)C2C3C=CC4(CN(Cc5ccccc5Cl)C(=O)C24)O3)CC1 (centres undefined),-8,9,15,-35*,3
C/C(=N\Nc1nc2ccccc2[nH]1)c1ccc(Cl)s1,-11,-2,-4,3,1
CN(C)C(=O)CSc1nnc2sc3ccccc3n12,-7,2,-26,-3,2
O=C1c2cccc3c([N+](=O)[O-])ccc(c23)C(=O)N1O,3,2,48,-8,3
CCOc1ccccc1C(=O)N1CCc2cc(OC)c(OC)cc2C1COc1ccc2c(C)cc(=O)oc2c1 (centres undefined),0,-3,nt,2,4
COC(=O)c1ccc(NC(=O)CC2C(=O)N(c3ccccc3)C(=O)N2C2CCCC2)cc1 (centres undefined),-1,13,nt,0,3
COc1ccc(NS(=O)(=O)c2ccc(OCC(=O)N3CCOCC3)cc2)cc1,-1,8,-6,-7,10
COc1ccc(C(=O)Oc2c(Sc3ccc(C)cc3)c(C)nn2C(C)(C)C)c(OC)c1,0,-10,nt,0,6
Cc1ccc(C(=O)n2nc(C)c(S(=O)(=O)N3CCCCCC3)c2C)cc1C,-3,4,nt,-15,4
CCCNC(=O)C1(C)CCN(Cc2cc(C(F)(F)F)ccc2Cl)C1 (centres undefined),nt,-14,-57*,nt,nt
Cc1ccc(C2(C)NC(=O)N(CC(=O)Nc3ccc4c(c3)CCC4)C2=O)cc1 (centres undefined),2,0,-7,-5,10
Cc1cc(Nc2nc3ccccc3c3nnc(C)n23)ccc1Br,-1,4,nt,11,4
O=C(NC1CCN(Cc2ccccc2)CC1)c1cccc(S(=O)(=O)Nc2ccc(F)cc2)c1,-6,-25,?,-7,14
CC(=O)NC(c1ccc(C)cc1)c1cc(Cl)c2cccnc2c1O (centres undefined),5,-15,-79*,-7,15
COc1ccc(C(NC(=O)C2CCN(CCOc3ccc(Cl)cc3Cl)CC2)c2ccccn2)cc1 (centres undefined),nt,-24,-70*,nt,nt
CCOc1ccc(-n2c(=O)cc(N3CCN(c4ccc(F)cc4)CC3)[nH]c2=O)cc1,-1,-2,-114*,-1,1
CC(=O)c1ccc(NC(=O)CN2C(=O)CCc3ccccc32)cc1,2,0,nt,2,1
CCN1C(=O)C(CC(=O)Nc2ccc(OC)cc2)N(Cc2ccc(OC)c(OC)c2)C1=S (centres undefined),2,2,-8,6,1
CC(C)N(C(=O)CSc1nc2ccc(Cl)cc2[nH]1)c1ccccc1,1,-2,nt,-44*,20
O=C1C=CC2(O[C@H](c3ccccc3)[C@@H](c3ccccc3)O2)[C@H](Sc2ccccc2O)C1,nt,-15,-118*,nt,nt
SMILES,D1 potentiator,DRD3 agonist,DRD3 antagonist,D1 antagonist,D1 agonist
O=S(=O)(c1ccc(OCC(O)CN2CCN(c3ccc(F)cc3)CC2)cc1)N1CCOCC1 (centres undefined),-3,-18,-25,-21,9
CC(CCc1ccccc1)NC(=O)/C=C/c1ccc(Cl)cc1 (centres undefined),-4,-7,10,-86*,9
COc1ccc(NC(=O)CN2CCC(C)CC2)cc1,-2,-20,-69*,8,4
CCCN(CC(=O)Nc1ccccc1C)C(=O)c1ccc(COc2ccccc2)cc1,-1,4,-19,-42*,11
CCCc1ccc(OC(=O)c2sc3ncn(Cc4cccc(F)c4)c(=O)c3c2C)cc1,-4,9,nt,-4,4
Cc1cccc(C)c1NC(=O)COC(=O)CNC(=O)C1CCCCC1,-7,1,8,-31*,0
COCc1c(C(=O)N2CCN(c3ccccc3C)CC2)oc2ccccc12,nt,-12,0,nt,nt
CCOC(=O)C1(CC2CC2)CCN(Cc2ccc(C(=O)OC)cc2)CC1,-1,-22,-120*,-1,7
COc1ccc(S(=O)(=O)c2cn(CC(=O)Nc3ccccc3)c3ccc(Cl)cc3c2=O)cc1,1,2,nt,-45*,6

# Assay outcomes deposited in PubChem by National Center for Advancing Translational Sciences (NCATS).
